From PubChem BioAssay (NCI)
About 83,000 compounds went through this panel and 20% of them were active in at least one assay; those are over-represented in the sample as a whole.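 Testing used 96-well plates and a 48-hour single-concentration exposure. Example: -40 means 40% of the starting cells died.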 Activity calls are given as the source filed them. The calls were made as follows: active = growth percent below 10; inactive = the rest.

tested on: MDA-MB-468 breast; experiment: NCI-60 one-dose screen, 48 h (100 = growth as untreated, 0 = no growth, -100 = all killed); settings: 10 µM unless noted

SMILES | growth
CC(C)(C)c1cnc(CSc2cnc(NC(=O)C3CCNCC3)s2)o1 | -43.7% (active)
N#Cc1c2c(nn(-c3ccccc3)c1=O)C(O)=C([N+](=O)[O-])C(c1ccccc1)C2 (stereo not given) | 64.1% (inactive)
COC(=O)c1cc(=O)nc(N/N=C/c2ccc(C)cc2)s1 | 110% (inactive)
O=[N+]([O-])c1cccc(C(F)(F)F)c1 | 101% (inactive)
COc1ccc(-c2cc(-c3cccnc3)nc3sc4c(=O)n(-c5ccc(C)cc5)nnc4c23)cc1OC | 88% (inactive)
O=C(/C(=C/c1ccccc1)CBr)c1ccccc1 | -10% (active)
O=C(O)C(O)c1ccccc1 (stereo not given) | 100% (inactive)
Brc1ccc2[nH]cc(-c3nc(-c4c[nH]c5ncccc45)cs3)c2c1 | 43.6% (inactive)
COc1ccc(/C=N/Nc2nc(Nc3ccccc3)nc(Nc3ccc(S(N)(=O)=O)cc3)n2)cc1 | 76.3% (inactive)
COc1cccc(NC(=O)c2cccc(-c3cc(=O)c4c(OC)c(OC)c(OC)cc4o3)c2)c1 | 79% (inactive)
CN1CCN(CC(=O)Nc2nc(-c3cccc(NS(=O)(=O)c4cccc5c(N(C)C)cccc45)c3)cs2)CC1 | 38.7% (inactive)
COc1ccc(C2=NN(C(=O)c3cc(OC)c(OC)c(OC)c3)C(c3ccc(C#N)cc3)C2)cc1OC (stereo not given) | -25.8% (active)
O=C(O)COc1ccc(F)cc1 | 98.8% (inactive)
CCC(C)NC(=O)c1ccccc1C (stereo not given) | 86.7% (inactive)
Cc1ccc([P+](Cc2ccccc2)(c2ccccc2)c2ccccc2)cc1 | -13.5% (active)
C#CCn1cc(/C=N/Nc2nc(-c3ccc(Br)cc3)cs2)c2ccccc21 | 105% (inactive)
COc1ccc(-c2nnc(SCC(=O)c3ccccc3)o2)cc1 | 91.5% (inactive)
CCOC(=O)c1sc(Nc2ccc(Cl)cc2)nc1C | -13.9% (active)
O=C(CCCN1CCOCC1)Nc1ccc(Cn2nnc3c2C(=O)c2nnn(Cc4ccc(NC(=O)CCCN5CCOCC5)cc4)c2C3=O)cc1 | -74.7% (active)
Fc1ccc2c(-c3cncn3CCc3ccccc3)c[nH]c2c1 | 74.6% (inactive)

SMILES | growth
COC(=O)C(Sc1ccc(Cl)cc1)C1SC(=S)N(Cc2ccccc2)C1=O (stereo not given) | 94.7% (inactive)
O=C1Nc2ccccc2/C1=N/N1C(=O)CN(CCCl)C1=O | 107% (inactive)
CCOc1ccc(Nc2ccnc3cc(Cl)ccc23)cc1 | -1.66% (active)
CCOC(=O)C1=NN(c2ccccc2)C(=O)/C1=C\N1C(=O)/C(=C/c2cccc(O)c2)SC1=S | 106% (inactive)
CCCCC(CC#N)(CCC)CCC | 112% (inactive)
CC(=O)Nc1ccc(Sc2ccc([N+](=O)[O-])o2)cc1 | 4.76% (active)
CC1(C)CCc2cc(-c3ccn(S(=O)(=O)c4ccc(Cl)cc4)n3)ccc2O1 | 48.9% (inactive)
CO/N=C1\CCc2c(sc(NC(=O)c3cccc(C(F)(F)F)c3)c2C(N)=O)C1 | 29.9% (inactive)
O=C(CCN1C(=O)c2ccccc2C1=O)Nc1ccc(Cl)cc1 | 116% (inactive)
COc1ccc(-c2n/c(=C\c3c(O)[nH]c4ccccc34)cc3c2=Nc2ccccc2-3)cc1 | -48% (active)
Cc1ccc(NS(=O)(=O)c2ccccc2)c(NS(=O)(=O)c2ccccc2)c1 | 104% (inactive)
COc1cc(O)c2c(=O)c3c(CC=C(C)C)cc(OC)c(O)c3oc2c1 | 64.6% (inactive)
NC(CC(=O)O)C(=O)OCc1ccccc1 (stereo not given) | 89.4% (inactive)
CN1CCN(c2ccc(N3Cc4ccccc4OC4=C3C(=O)c3c(O)ccc(O)c3C4=O)cn2)CC1 | -60.1% (active)
O=C1C(Br)=CC2C1C1C3CCC3C2(Br)C12OCCO2 (stereo not given) | 19.4% (inactive)
O=C1Nc2cc(OC(F)(F)F)ccc2Oc2ccc(-c3ccnc(N4CC[C@H](O)C4)c3)cc21 | -28.9% (active)
Cn1nc(N)c2cc([C@@H]3Nc4ccc5[nH]ncc5c4[C@H]4C5CCC(C5)[C@@H]34)ccc21 (stereo not given in full) | -2.64% (active)
COc1ccc(-c2[nH]ncc2-c2cc(OC)c(OC)c(OC)c2)cc1 | -4.91% (active)
COc1ccc(/C(C)=C(\c2ccc(OCCN3CCCCCC3)cc2)c2ccc(OC(=O)C3CCCCC3)cc2)cc1 | -74.5% (active)
COC12C=C/C(=C(/C(=O)OCc3cncnc3)C(=O)CCCCCCCCC3(OC)C=C/C(=C(/C(=O)OCc4cncnc4)C(=O)CCCCCCCC1)O3)O2 | -39.8% (active)
